# Only some compounds are listed: those with a hit (about 4.5% of all), similar ones and a draw of the others.
# EBNA-1 inhibitor = blocks EBNA-1 binding to DNA; actives 0.34% (n = 300,000); AID 1950; EBNA-1 DNA binding, fluorescence polarization; inhibition, % at 14.8 µM; in the data active means inhibition above about 28%
# TPT1 inhibitor = inhibitors of Candida albicans tRNA 2'-phosphotransferase TPT1; recombinant caTPT1, FP RNA substrate dephosphorylation; AID 1962; actives 0.81% (n = 300,000); inhibition, % at 5 µM;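 active means inhibition above the mean of all tested compounds plus 3 SD, set per screening campaign, cut at about 24% in these data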;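 further: plate controls were DMSO alone for no effect and ferristatin control at 100 nM for full effect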
# ZTA counter = blocks Epstein-Barr virus ZTA, an EBNA-1 counter-screen; ZTA-DNA binding, fluorescence polarization; inhibition, % at 11 µM; actives 0.15% (n = 320,000); AID 2234; in the data active means inhibition above about 33%
# dFosB act = enhances mouse delta FosB homodimer DNA binding. actives 0.99% (n = 340,000). purified delta FosB, TAMRA-CDK5 oligo fluorescence polarization; percent of positive-control signal above neutral wells. P13346. activation, % at 25 µM;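 active means mean activation above about 17%, with every replicate also reaching it, limit read from the data, passing the limit was not always enough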
# GRIN3A LBD mod = modulates the human NR3A ligand-binding domain; NR3A LBD differential scanning fluorimetry, Tm shift; 0% = protein alone, 100% = glycine-bound protein; Tm shift relative to glycine control, % at 25 µM; actives 2.5% (n = 340,000);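 active means melting temperature shift of at least 10% of the positive control shift, at one fixed dose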
# Rpn11 inh = inhibitors of human proteasome Rpn11. O00487. human 26S proteasome, Ub4-pepOG fluorescence polarization; 20S core pre-blocked with epoxomicin. inhibition, % at 20 µM. actives 0.59% (n = 360,000);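 active means inhibition at 20 µM, scaled to each plate's controls, above about 33%, limit read from the data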
# caTPT1 confirm = TPT1 (C. albicans) inhibition, confirmation. AID 2149. shares compounds with TPT1 inhibitor. recombinant caTPT1, fluorescence polarization, RNase T1 coupled. actives 74% (n = 2,400). inhibition, % at 5 µM;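 active means inhibition above the primary screen limit, the mean inhibition of all tested compounds plus 3 SD, cut at about 25% in these data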
# RNase T1 inh = RNase T1 inhibition in TPT1 counter-screen; shares compounds with TPT1 inhibitor; RNase T1 cleavage, fluorescence polarization, 1536-well; inhibition, % at 5 µM; actives 83% (n = 2,400); AID 2153;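 active means inhibition above the solvent-only control well mean plus 3 SD, limit set per screening run, cut at about 23% in these data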;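 further: plate controls were DMSO wells with enzyme for no effect and wells without RNase T1 for full effect; inhibitors block cleavage so intact labeled substrate keeps polarization high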
# Target sequence (P00651 whole entry, looked up): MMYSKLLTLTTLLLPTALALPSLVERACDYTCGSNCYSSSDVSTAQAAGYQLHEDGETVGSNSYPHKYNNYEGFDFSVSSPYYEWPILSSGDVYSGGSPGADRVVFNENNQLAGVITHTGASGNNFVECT
# Zta DNA confirm = confirmation of Epstein-Barr virus ZTA DNA binding inhibitors; shares compounds with ZTA counter; AID 2361; Zta-ZRE DNA binding, fluorescence polarization; actives 30% (n = 320); inhibition, % at 11.1 µM;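 active means mean inhibition across triplicate runs above the hit threshold derived for the original primary screen, cut at about 33% in these data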;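 further: 0% = Zta with DMSO and 100% = wells lacking Zta protein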
# EBNA-1 counter = counter-screen for ZTA inhibitors: EBNA-1 DNA binding inhibition | shares compounds with ZTA counter | fluorescence polarization | inhibition, % at 14.8 µM | 320 tested, under 10 active | AID 2362; call rule not given here
# Rpn11 confirm = confirmation of human proteasome Rpn11 inhibitors. shares compounds with Rpn11 inh. purified human 26S proteasome, Ub4-pepOG fluorescence polarization; proteasome pretreated with epoxomicin. inhibition, % at 20 µM. actives 29% (n = 1,900)
# MMP-2 counter = counter-screen for RPN11 inhibitors: inhibition of human MMP-2; shares compounds with Rpn11 inh; recombinant MMP-2, FRET peptide cleavage fluorescence; inhibition, % at 20 µM; actives 4% (n = 1,900);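 further: human MMP-2 activated beforehand with APMA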
# Thrombin FP = thrombin (bovine) inhibition counter-screen; actives 13% (n = 1,900); bovine thrombin cleavage of Ub4-pepOG, fluorescence polarization; AID 602333; inhibition, % at 20 µM; shares compounds with Rpn11 inh;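 active means mean inhibition at least 40% at 20 µM, or signal 3 deviations below plate average, so some actives read negative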;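 further: plate controls were thrombin with DMSO for no effect and buffer wells lacking thrombin for full effect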
# Target sequence (P00735 whole entry, looked up): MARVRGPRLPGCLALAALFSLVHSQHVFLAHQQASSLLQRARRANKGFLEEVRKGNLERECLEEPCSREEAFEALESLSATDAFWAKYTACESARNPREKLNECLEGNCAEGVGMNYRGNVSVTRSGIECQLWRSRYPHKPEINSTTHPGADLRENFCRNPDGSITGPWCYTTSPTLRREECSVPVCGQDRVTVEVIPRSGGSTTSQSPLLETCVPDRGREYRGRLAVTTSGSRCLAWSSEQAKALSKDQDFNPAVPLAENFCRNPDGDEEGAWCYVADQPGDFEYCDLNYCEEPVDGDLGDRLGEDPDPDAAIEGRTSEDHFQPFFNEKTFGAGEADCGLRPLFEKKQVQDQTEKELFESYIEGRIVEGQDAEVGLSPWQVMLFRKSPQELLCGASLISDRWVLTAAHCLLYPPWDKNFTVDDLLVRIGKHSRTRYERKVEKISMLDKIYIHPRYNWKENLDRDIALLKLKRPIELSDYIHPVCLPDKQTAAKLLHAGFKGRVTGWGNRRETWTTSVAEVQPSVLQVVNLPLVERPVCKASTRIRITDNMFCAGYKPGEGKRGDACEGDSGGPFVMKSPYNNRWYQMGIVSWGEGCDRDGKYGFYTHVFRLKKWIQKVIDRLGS
# Numbers without * were called inactive; nt = not tested or not shown. Unless noted, no stated cut-off is given here; in the data, active means inhibition above about 40%; inactive means the rest.
SMILES,EBNA-1 inhibitor,TPT1 inhibitor,ZTA counter,dFosB act,GRIN3A LBD mod,Rpn11 inh,caTPT1 confirm,RNase T1 inh,Rpn11 confirm,MMP-2 counter,Thrombin FP,others
O=C(NC1CCCC1)c1cc(=O)[nH]c2ccccc12,2.1,2.3,10.8,-6.5,-1.6,-2.4,nt,nt,nt,nt,nt,
Cc1ccc(/C=C2\SC(=S)N(CCCC(=O)Nc3cc(C)on3)C2=O)cc1,0.9,-5.6,16.2,9.5,-0.9,-6.4,nt,nt,nt,nt,nt,
Cc1ccc(N(Cc2ccccc2)C(=O)c2ccc(Cl)c(S(=O)(=O)N3CCOCC3)c2)cc1,-1.5,1.9,-9.9,-4.2,-0.5,1.6,nt,nt,nt,nt,nt,
O=C(CCN1C(=O)/C(=C\c2ccco2)SC1=S)Nc1ccc(C(=O)O)c(O)c1,-0.9,25.4*,44.4*,-6.6,1.1,69.9*,11.2,14.6,23.4,26.1,21.9,Zta DNA confirm=9.1;EBNA-1 counter=7.0
CCOC(=O)c1ccc(/C=C2/C=C(c3ccccc3)N(c3ccc(Cl)c(C(=O)O)c3)C2=O)cc1,-2.5,61.9*,-4.6,-14.9,21.3*,68.1*,74.4*,80.2*,155.7*,-46.7,152.5*,
CCN(CCO)c1ccc(N=Nc2cc(C)[nH]n2)cc1,-10.0,25.3*,2.2,-10.2,-2.3,70.3*,33.6*,42.4*,42.1*,-12.8,36.5,
CCN(CC)S(=O)(=O)c1ccc(N2CCOCC2)c(NC(=O)C2CC2)c1,6.1,1.6,5.9,-9.2,0.6,-3.2,nt,nt,nt,nt,nt,
COc1ccc(-n2c(O)c(C=Nc3ccccc3)c3ccccc3c2=O)cc1,3.1,-0.6,-6.1,-3.2,0.9,1.4,nt,nt,nt,nt,nt,
CSCCC(NC(=O)c1ccccc1Br)C(=O)NNC(=O)C1COc2ccccc2O1 (stereo unspecified),nt,nt,nt,-11.4,-2.5,7.3,nt,nt,nt,nt,nt,
COc1ccc(-c2cc(NC(C)=O)c3ncc(-c4ccc(OC)c(OC)c4)n3c2)cc1OC,nt,nt,nt,nt,nt,11.3,nt,nt,nt,nt,nt,
COc1ccc(C(C(N)=O)c2ncc(C(F)(F)F)cc2Cl)cc1OC (stereo unspecified),0.4,-0.7,-27.4,-4.6,-0.4,2.8,nt,nt,nt,nt,nt,
CCOC(=O)C1=C(C)NC(=O)NC1c1ccc(N2CCC(c3ccccc3)=N2)cc1 (stereo unspecified),0.2,53.3*,-0.9,0.3,-1.0,nt,76.5*,87.2*,nt,nt,nt,
O=C(c1ccco1)N1N=C(c2cccs2)CC1c1cc([N+](=O)[O-])ccc1O (stereo unspecified),10.8,-2.5,-5.2,-14.9,-7.3,2.1,nt,nt,nt,nt,nt,
COc1ccc(NC(=O)Nc2cccc(F)c2)c(OC)c1,4.7,-2.1,-7.1,2.2,4.6,6.2,nt,nt,nt,nt,nt,
CC(/C=C1\SC(=S)N(CCC(=O)Nc2cccc(C(=O)O)c2)C1=O)=C\c1ccccc1,12.5,25.2*,21.4,-14.2,2.4,40.3*,42.7*,56.2*,122.0*,-6.2,27.8,
O=C1CC(=O)N(Cc2ccco2)C(=O)N1,13.6,92.4*,22.5,-5.3,1.4,161.9*,47.5*,58.5*,125.4*,38.2,63.5*,
COc1ccc(/C=N/NC(=O)c2ccccc2)cc1CN1CCN(c2ccc(F)cc2)CC1,-2.5,-0.8,9.8,2.0,-3.9,4.7,nt,nt,nt,nt,nt,
COc1cc(NC2=Nc3cccc4cccc2c34)cc(OC)c1OC,16.1,31.4*,4.9,6.3,-2.1,41.8*,32.1*,43.4*,39.5,16.1,24.1,
CCN(C(=O)COC(=O)/C=C/c1ccccc1)C1CCCCC1,2.7,2.9,3.6,-4.0,-1.2,2.1,nt,nt,nt,nt,nt,
COc1ccccc1NC(=O)c1ccc(NC(=O)CSc2n[nH]c(N)n2)cc1,1.7,-1.6,13.2,-1.6,-5.6,0.1,nt,nt,nt,nt,nt,
CC(=Nc1ccccc1O)c1sc2ccccc2c1O,11.6,104.0*,-3.0,-12.6,0.0,nt,124.6*,125.9*,nt,nt,nt,
CCCCC1(C)OC(=O)C(=Cc2ccc(N(CC)CC)cc2)C(=O)O1 (stereo unspecified),2.0,92.5*,-2.4,-51.7,3.2,55.2*,167.1*,154.7*,92.1*,-28.9,89.6*,
C[C@H]1CN([C@@H](C)CO)C(=O)c2cc(NS(=O)(=O)c3ccc(Cl)cc3)ccc2O[C@@H]1CN(C)CC1CCCCC1,nt,nt,nt,-10.8,-0.6,-7.1,nt,nt,nt,nt,nt,
COc1ccc(NC(=O)c2ccc3ncsc3c2)cc1,-13.3,1.9,0.7,-0.8,-10.2,4.6,nt,nt,nt,nt,nt,
COc1ccc(S(=O)(=O)NC(C)C(=O)NCc2ccc3c(c2)OCO3)cc1OC (stereo unspecified),-11.4,1.7,-5.5,-5.2,-3.0,1.2,nt,nt,nt,nt,nt,
SMILES,EBNA-1 inhibitor,TPT1 inhibitor,ZTA counter,dFosB act,GRIN3A LBD mod,Rpn11 inh,caTPT1 confirm,RNase T1 inh,Rpn11 confirm,MMP-2 counter,Thrombin FP,others
Cc1ccc2nc(/C(C#N)=C\c3ccc([N+](=O)[O-])o3)[nH]c2c1,-17.3,54.9*,-11.6,-2.1,-4.7,47.9*,46.8*,58.9*,11.7,-18.2,19.3,
COc1ccc(/C=C2\C(=O)NC(=S)N2C(=O)c2ccc(C)cc2)cc1,2.5,49.2*,15.0,-0.6,5.5,64.2*,65.5*,78.2*,106.8*,17.6,56.4*,
Cc1cc2c(c(=O)n1CCN(C)C)C(c1ccc(Cl)cc1)C(C#N)=C(N)O2 (stereo unspecified),2.7,-1.1,8.1,-10.8,-2.5,-7.3,nt,nt,nt,nt,nt,
COc1cc(/C=C2\SC(=S)N(NC(=O)c3ccc(O)cc3)C2=O)ccc1O,-0.7,34.6*,-2.0,28.2*,6.3,nt,39.3*,51.6*,nt,nt,nt,
CC(=Nc1cccc(C)c1)c1sc2ccccc2c1O,-3.3,41.9*,-12.5,-18.0,2.1,28.7,67.6*,80.3*,nt,nt,nt,
Cc1ccc(C)c(SCC(=O)Nc2cccc(S(=O)(=O)NC3=NCCCCC3)c2)c1,-3.6,3.0,9.7,-7.7,-2.2,-5.8,nt,nt,nt,nt,nt,
COc1ccc2cc(C3(C)NC(=O)N(CC(=O)N4CCCCC4)C3=O)ccc2c1 (stereo unspecified),nt,nt,nt,-9.2,0.2,-3.2,nt,nt,nt,nt,nt,
CC[n+]1ccc(/C=C2\Sc3ccccc3N2CCCS(=O)(=O)[O-])c2ccccc21,-4.5,31.0*,5.3,-0.6,-0.8,32.6*,14.1,19.0,-2.8,-43.6,-12.2,
CCOC(=O)c1c(C)[nH]c(O)c1C=Nc1ccc(C(F)(F)F)cc1,2.3,35.6*,8.0,-4.7,-1.9,49.3*,30.4*,39.6*,1.8,-0.7,-0.7,

# From PubChem
